Consider five compounds from PubChem BioAssay.

Calls of active or inactive are those of the source.

Test [1] can be described thus: optical density shifts of acrAB sulA E. coli – strain DRC41, OD650, 48 h, E. coli filamentation inducer project, primary screen (AID 1152).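 Further: E. coli MC1000 strain DRC41 lacking acrAB efflux pump and sulA.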 Particulars: higher = more signal, called active from +8 up or from −8 down.
Test [2] is described as follows: probe aLefty1 binding on compound microarray – biochemical, small-molecule microarray, 635/667 nm fluorescence, primary screen (AID 1153).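 Further: score merges spot fluorescence with signal-to-noise ratio from the scanned slide images.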 Particulars: higher = more signal.
Test [3] can be described thus: plasmodial surface anion channel blockers, osmotic lysis – cell-based, P. falciparum Indochina, OD700, 1 h, primary screen (AID 1154). The note with it: P. falciparum Indochina infected RBC osmotic lysis, higher = more signal, called active from +8 up or from −8 down.
Test [4] can be described thus: plasmodial surface anion channel blockers, osmotic lysis – cell-based, P. falciparum Indochina, OD700, 2 h, primary screen (AID 1155).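 Further: lysis reports solute entry through the parasite surface anion channel PSAC.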 Particulars: P. falciparum Indochina infected erythrocytes, higher = more signal, called active from +8 up or from −8 down.
Test [5] in a line: changes in parasitized red cell lysis, either direction – P. falciparum Indochina, OD700, 3 h, PSAC antagonist project, primary screen (AID 1156). The note with it: P. falciparum-infected erythrocytes, osmotic lysis, higher = more signal, called active from +8 up or from −8 down.
Test [6] can be described thus: plasmodial surface anion channel blockers, osmotic lysis – cell-based, P. falciparum Indochina, OD700, 18 h, primary screen (AID 1157). Particulars: P. falciparum Indochina infected erythrocytes, osmotic lysis OD700, 18 h; higher = more signal, called active from +8 up or from −8 down.
The nature of test [7]: S6 kinase pathway phospho-S6 level changes – cell-based, A549, cytoblot, luminescence, serum-stimulated, primary screen (AID 1158).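 Further: serum-stimulated A549 lung adenocarcinoma cells; signal is phosphorylated S6 detected by cytoblot immunostaining with HRP secondary.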 Particulars: 5 h, higher = more signal.
For test [8], the target named is NADPH oxidase 2 (Homo sapiens) (UniProt P04839). The test is described as follows: compounds shifting NOX2 Amplex Red fluorescence – cell-based, HEK293-NOX2, PMA-stimulated, NOX inhibitor project, primary screen (AID 1159). Further: test concentration not given here. Particulars: 45 min, higher = more signal, called active from +8 up or from −8 down.
NADPH oxidase 2 (Homo sapiens), sequence (P04839 whole entry, looked up): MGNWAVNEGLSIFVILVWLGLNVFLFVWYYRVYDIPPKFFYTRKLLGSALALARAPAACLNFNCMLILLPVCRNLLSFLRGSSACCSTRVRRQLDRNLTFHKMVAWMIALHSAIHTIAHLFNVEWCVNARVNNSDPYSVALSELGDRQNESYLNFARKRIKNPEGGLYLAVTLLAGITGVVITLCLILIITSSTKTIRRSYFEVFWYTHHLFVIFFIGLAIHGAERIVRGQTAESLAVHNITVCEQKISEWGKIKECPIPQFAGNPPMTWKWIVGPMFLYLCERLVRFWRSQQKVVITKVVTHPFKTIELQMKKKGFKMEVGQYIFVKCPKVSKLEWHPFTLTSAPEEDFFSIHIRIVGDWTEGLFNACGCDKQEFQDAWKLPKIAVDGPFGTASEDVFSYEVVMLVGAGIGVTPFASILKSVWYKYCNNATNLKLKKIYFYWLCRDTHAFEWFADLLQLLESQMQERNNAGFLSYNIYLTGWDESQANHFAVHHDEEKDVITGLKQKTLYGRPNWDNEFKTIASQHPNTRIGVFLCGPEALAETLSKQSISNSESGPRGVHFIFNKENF
Test [9] has as its target NADPH oxidase 4 (Homo sapiens) (UniProt Q9NPH5). The test is described as follows: compounds shifting NOX4 Amplex Red fluorescence – cell-based, HEK293-NOX4, tetracycline-induced, NOX inhibitor project, primary screen (AID 1160). The note with it: HEK293-NOX4, Amplex Red H2O2 fluorescence, 45 min; higher = more signal, called active from +8 up or from −8 down.
For test [10], the target named is NADPH oxidase 5 (Homo sapiens) (UniProt Q96PH1). As to the kind of experiment: compounds shifting NOX5 Amplex Red fluorescence – cell-based, HEK293-NOX5, NOX inhibitor project, primary screen (AID 1161). Particulars: HEK293-NOX5, ionomycin, 45 min, higher = more signal.
NADPH oxidase 5 (Homo sapiens), sequence (Q96PH1 whole entry, looked up): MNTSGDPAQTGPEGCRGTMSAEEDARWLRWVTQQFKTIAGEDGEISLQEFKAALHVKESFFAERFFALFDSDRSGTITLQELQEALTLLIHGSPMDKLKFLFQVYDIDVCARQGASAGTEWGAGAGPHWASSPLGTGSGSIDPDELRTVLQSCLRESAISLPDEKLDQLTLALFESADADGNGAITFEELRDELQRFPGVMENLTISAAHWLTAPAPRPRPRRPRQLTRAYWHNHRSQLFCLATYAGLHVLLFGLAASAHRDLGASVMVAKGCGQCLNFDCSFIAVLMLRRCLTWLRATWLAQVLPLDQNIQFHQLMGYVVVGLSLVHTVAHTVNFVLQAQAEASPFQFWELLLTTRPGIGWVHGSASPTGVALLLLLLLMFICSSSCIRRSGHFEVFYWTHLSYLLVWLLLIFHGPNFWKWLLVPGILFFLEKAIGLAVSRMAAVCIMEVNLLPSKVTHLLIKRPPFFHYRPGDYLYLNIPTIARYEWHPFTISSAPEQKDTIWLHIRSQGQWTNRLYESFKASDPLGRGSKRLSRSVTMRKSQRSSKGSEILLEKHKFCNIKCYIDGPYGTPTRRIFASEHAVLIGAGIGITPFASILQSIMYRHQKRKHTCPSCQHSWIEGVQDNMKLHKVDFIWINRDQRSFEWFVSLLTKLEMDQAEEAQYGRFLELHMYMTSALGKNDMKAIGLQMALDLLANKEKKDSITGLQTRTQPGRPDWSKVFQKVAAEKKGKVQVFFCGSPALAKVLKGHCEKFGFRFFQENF
A short description of test [11]: compound effects on lung adenocarcinoma cell viability – A549, calcein-AM fluorescence, 48 h, basal, profiling panel (AID 1162). Further: test concentration not given here. The note with it: higher = more signal.
Test [12] in a line: compound effects on differentiated 3T3-L1 adipocyte viability – cell-based, 3T3-L1 adipocytes, calcein-AM fluorescence, 48 h, basal, profiling panel (AID 1163). Further: test concentration not given here. Particulars: 3T3-L1 adipocytes viability, higher = more signal.
A short description of test [13]: compound effects on hepatocellular carcinoma cell viability – HepG2, calcein-AM fluorescence, 48 h, basal, profiling panel (AID 1164). Further: test concentration not given here. The note with it: higher = more signal.
Test [14] can be described thus: compound effects on multiple myeloma cell viability – MM1S, calcein-AM fluorescence, 48 h, basal, profiling panel (AID 1165).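 Further: viability of MM1S multiple myeloma cells under basal unstimulated conditions; test concentration not given here.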 Particulars: higher = more signal.
Test [15] is described as follows: calcein-AM signal in unstimulated myeloma cells – cell-based, calcein-AM fluorescence, 48 h, PK04 Diversity Set, profiling panel (AID 1166).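 Further: cells grown under basal conditions without added stimulus; test concentration not given here.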 Particulars: RPMI8226 myeloma viability, higher = more signal.
Test [16] in a line: JC-1 mitochondrial signal, unstimulated HepG2 cells – cell-based, JC-1 fluorescence, 24 h, 100 nL compound, profiling panel (AID 1167). Further: test concentration not given here. The note with it: HepG2 mitochondrial potential, higher = more signal.
A short description of test [17]: JC-1 mitochondrial signal, unstimulated adipocytes – cell-based, JC-1 fluorescence, 3T3-L1 adipocytes, 24 h, 100 nL compound, profiling panel (AID 1168). Further: test concentration not given here. The note with it: JC-1 mitochondrial fluorescence, higher = more signal, called active from +8 up or from −8 down.
The nature of test [18]: JC-1 mitochondrial signal, unstimulated myeloma cells – cell-based, JC-1 fluorescence, RPMI8226, 24 h, 100 nL compound, profiling panel (AID 1169). Further: test concentration not given here. The note with it: JC-1 mitochondrial potential fluorescence, higher = more signal.
A short description of test [19]: JC-1 mitochondrial signal, unstimulated MM1S myeloma – cell-based, JC-1 fluorescence, 24 h, 100 nL compound, profiling panel (AID 1170). Further: test concentration not given here. Particulars: MM1S mitochondrial potential, higher = more signal.
Test [20] in a line: resazurin metabolic signal in A549 cells – cell-based, resazurin fluorescence, 24 h, PK04 Diversity Set, profiling panel (AID 1171). Further: test concentration not given here. Particulars: A549 viability, higher = more signal, called active from +8 up or from −8 down. A general note: The colour change of resazurin is a common sign of viable cells or microbes.

NADPH oxidase 4 (Homo sapiens), sequence (Q9NPH5 whole entry, looked up): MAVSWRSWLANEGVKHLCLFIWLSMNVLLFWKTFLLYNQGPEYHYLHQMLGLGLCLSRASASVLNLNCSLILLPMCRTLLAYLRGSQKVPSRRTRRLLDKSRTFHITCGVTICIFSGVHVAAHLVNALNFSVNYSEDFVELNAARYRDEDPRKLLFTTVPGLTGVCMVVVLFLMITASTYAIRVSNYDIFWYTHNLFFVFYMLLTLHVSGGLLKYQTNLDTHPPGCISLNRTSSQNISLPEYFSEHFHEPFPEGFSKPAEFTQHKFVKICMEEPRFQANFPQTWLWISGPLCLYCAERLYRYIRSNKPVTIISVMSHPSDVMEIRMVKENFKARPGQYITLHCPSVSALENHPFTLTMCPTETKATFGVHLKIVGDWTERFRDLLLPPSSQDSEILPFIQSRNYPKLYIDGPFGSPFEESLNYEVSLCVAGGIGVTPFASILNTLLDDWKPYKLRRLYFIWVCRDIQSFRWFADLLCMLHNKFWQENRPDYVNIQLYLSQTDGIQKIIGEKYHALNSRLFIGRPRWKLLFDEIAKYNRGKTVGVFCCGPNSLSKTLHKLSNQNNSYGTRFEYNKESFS

`COc1ccc(-c2cc3c(c(Cc4ccccc4)n2)[Si](C(C)C)(C(C)C)OC3)cn1`: the z-score in test [1] was -1.28 (inactive); in test [3], 2.28 (inactive); in test [4], 0.139 (inactive); in [5], -0.709 (inactive); in test [6] it was 0.408 (inactive); in test [7], 0.0758. Moreover, the z-score in test [8] was -1.62 (inactive); in test [9], -0.121 (inactive); in test [10] it was -2.02; in [11], -0.103; in test [12], -0.19; in test [13], 0.147. For the same compound, the z-score was -0.494 in [14]; -1.37 in test [15]; -0.914 in [16]; -1.19 (inactive) in test [17]; -0.346 in test [18]; 0.488 in [19]. In addition, the z-score in test [20] is 2.17 (inactive). Moreover, the composite z-score in test [2] was -0.0099.

Turning to `CC[C@@H]1C=C(C(=O)O)[C@H](c2ccc(C)cc2)N1S(=O)(=O)c1ccc(C)cc1`, the z-score in [1] was -0.557 (inactive); in [3], 1.08 (inactive); in test [4], 0.661 (inactive); in test [5], -0.245 (inactive); in test [6], 0.856 (inactive); in [7] it was -0.362. The z-score in test [8] was 0.587 (inactive); in test [9] it was -0.57 (inactive); in [10] it was -1.24; in test [11] it was -0.795; in test [12] it was -0.235; in test [13], -0.997. The z-score is 0.0477 in test [14]; 0.365 in test [15]; 0.0562 in [16]; 0.348 (inactive) in test [17]; 0.637 in [18]; -0.643 in test [19]. For the same compound, in test [20], the z-score is 0.357 (inactive). In addition, the composite z-score in test [2] stood at 0.0582.

For the compound `O=C1O[C@H](c2ccccc2)[C@H](c2ccccc2)N2[C@H]1[C@@H](C(=O)NC[C@H](O)c1ccccc1)[C@]1(C(=O)Nc3ccccc31)[C@H]2c1ccc(O)cc1`, the z-score in test [1] was 0.281 (inactive); in [3], 2.49 (inactive); in [4] it was 1.29 (inactive); in test [5] it was -0.214 (inactive); in test [6] it was 1.29 (inactive); in [7], -0.482. Besides, the z-score was -0.0983 (inactive) in test [8]; -0.705 (inactive) in test [9]; 0.152 in test [10]; -0.184 in test [11]; 0.279 in [12]; -0.454 in test [13]. Moreover, the z-score is -2.03 in [14]; -3.84 in [15]; -3.2 in test [16]; -0.104 (inactive) in [17]; -0.933 in [18]; -1.03 in test [19]. Further, the z-score in [20] was -0.377 (inactive). Besides, the composite z-score in [2] came out at 0.0191.

For the compound `CCCC(=O)N(CCc1c[nH]c2ccccc12)[C@@H]1CC(C(=O)NCCO)=C[C@H](Oc2c(I)cc(CO)cc2OC)[C@H]1O`, the z-score in test [1] is 1.57 (inactive); in [3], 13.2 (active); in [4], 1.47 (inactive); in test [5] it was 2.04 (inactive); in test [6], 0.501 (inactive); in test [7], 0.968. For the same compound, the z-score in test [8] was -0.674 (inactive); in test [9] it was 1.07 (inactive); in test [10], 1.16; in test [11] it was 0.0593; in test [12] it was -0.0939; in test [13], 0.0635. Moreover, the z-score is 0.704 in [14]; 0.0598 in test [15]; 0.149 in [16]; -0.937 (inactive) in [17]; -0.178 in test [18]; -1.49 in test [19]. In addition, the z-score in test [20] was -0.558 (inactive). The composite z-score in test [2] is -0.275.

For `O=C1[C@H]2C=C(Br)[C@H](C[C@@H]2OCCCCCCO)[C@@]12CO2`, the z-score is -1.69 (inactive) in [1]; 1.53 (inactive) in test [3]; 0.318 (inactive) in [4]; 1.2 (inactive) in test [5]; 0.501 (inactive) in [6]; -0.276 in test [7]. The z-score in test [8] is 0.486 (inactive); in test [9] it was 0.633 (inactive); in test [10], -0.292; in [11], -0.141; in test [12] it was -0.572; in test [13] it was -0.339. The z-score in [14] was -1.04; in [15] it was 0.206; in test [16], -1.59; in [17], -0.253 (inactive); in test [18], -0.601; in [19], -0.0629. Moreover, the z-score in test [20] was -0.247 (inactive). The compound further displayed a composite z-score in [2] of -0.101.
